Inconclusive results are not listed. Where a call stands in place of a potency, no number is given. Values without a mark were called inactive. Active and inactive are the calls of the source. Calls come from the whole dose curve; as a rule, active = well fitted cell-killing curve with a large enough effect in the repeat runs; inconclusive = weak or mixed curves; inactive = flat fitted curve, though single readings scatter.
Test: qHTS assay to identify small molecule antagonists of the TGF-beta/Smad signaling pathway - cell viability counter screen (AID 1346824); note: nearly all actives have a fitted effect of over 50% in size
Details: SBE-bla HEK293T viability, CellTiter-Glo luminescence; series mostly up to 76.8 µM; viability change, negative = cytotoxic: at the top concentration
In short: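 Cytotoxicity counter-screen run in the same wells as the beta-lactamase Smad reporter read: CellTiter-Glo luminescence after 30 min at room temperature. HEK 293T SBE-bla cells had 5 hr compound exposure at 37 C with TGF-beta1 (0.25 ng/mL stock).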
For `O=c1[nH]c(=O)n([C@H]2CCCO2)cc1F`, the Potency was “inactive”. With `C=CCNC(N)=S` the Potency was “inactive”. In the case of `c1ccc2c(c1)ccc1ccccc12`, the Potency is reported as “inactive”. In the case of `CC(=O)OCC(=O)[C@@]12N=C(C)O[C@@H]1C[C@H]1[C@@H]3CCC4=CC(=O)C=C[C@]4(C)[C@H]3[C@@H](O)C[C@@]12C`, the Potency is reported as “inactive”. In the case of `Cc1ccc2oc(=O)ccc2c1`, the Potency is reported as “inactive”. In the case of `CCC(O)OC(O)CC` (stereo not drawn), the Potency is reported as “inactive”. With `O=C(O)c1ccc(C(=O)O)cc1` the Potency was “inactive”. For `CCCCCCCCCCCCc1ccccc1`, the Potency was “inactive”. In the case of `CCCCCC1=CCCC1=O`, the Potency is reported as “inactive”. With `CCCCC(CC)COC(=O)CCCCC(=O)OCC(CC)CCCC` (stereo not drawn) the Potency was “inactive”. In the case of `CCCCCC(N)=O`, the “viability change, negative = cytotoxic” value is reported as 0.507% [at 35.3 µM]. With `CC(=O)c1ccccc1` the Potency was “inactive”. For `CSCCC=O`, the Potency was “inactive”. In the case of `Cc1ccc(N(C)C)cc1`, the Potency is reported as “inactive”. For `CCCCCCCC(=O)OC`, the Potency was “inactive”. In the case of `CCc1cccc(C)c1N`, the Potency is reported as “inactive”. With `OCC(CO)(CBr)CBr` the Potency was “inactive”. With `CC[C@H](C)C(=O)O[C@H]1C[C@@H](C)C=C2C=C[C@H](C)[C@H](CC[C@@H]3C[C@@H](O)CC(=O)O3)[C@H]21` the Potency was “inactive”. In the case of `CN(C)CCCN`, the Potency is reported as “inactive”. In the case of `O=S1(=O)CC=CC1`, the Potency is reported as “inactive”. With `CC(C)(C)[C@@H](O)[C@@H](Cc1ccc(Cl)cc1)n1cncn1` the Potency was “inactive”. For `C#CCN(C)Cc1ccccc1`, the Potency was “inactive”. For `C[Si](O[Si](C)(C)C)O[Si](C)(C)C`, the Potency was “inactive”. With `Oc1cccc2ccccc12` the Potency was “inactive”. With `CCCCCC/C(C=O)=C\c1ccccc1` the Potency was “inactive”. For `CCCCCCCCCCCCCCO`, the Potency was “inactive”. With `Nc1cc([N+](=O)[O-])ccc1O` the Potency was “inactive”. For `O=C(O)c1cc(O)c(O)c(O)c1`, the Potency was “inactive”.
